Screening data as filed in PubChem.
ELG1 DNA repair: qHTS screen for small molecules that inhibit ELG1-dependent DNA repair in human embryonic kidney (HEK293T) cells expressing luciferase-tagged ELG1. HEK293T ELG1-luciferase reporter, luminescence, 16 h; DNA damage induced by 5-fluorouridine. Potency, µM (highest dose often 46.1 µM), without a hit: at the top dose activity change, negative = inhibition, hits mostly inhibitors. 330,000 compounds, 2.3% hits. AID 504467, 2011; note: % is set by controls: 0 for no effect and ±100 for the full control effect; nearly all actives have a fitted effect of over 55% in size
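Step one: seed 2,000 cells per well. Step two: pin-transfer compound or DMSO alongside 5-fluorouridine. Step three: incubate 16 hr, 37 °C, 5% CO2. Step four: add ONE-Glo, wait 30 min, read luminescence.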
SMN2 splice enh: qHTS Assay for Enhancers of SMN2 Splice Variant Expression; HEK293 SMN2-luciferase splicing reporter, luminescence, 30-36 h; Potency, µM (top dose mostly 46.1 µM), for inactives: at the top dose activity change, positive = activation, usual class: activators; 210,000 compounds, 2.8% hits; note: % of control where 0% means no effect; nearly all actives have a fitted effect of over 55% in size
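qHTS luciferase splicing reporter: luminescence rises when SMN2 exon 7 is included in transfected HEK293 cells. Compound exposure lasted 30-36 h at 37C, with 4.5 mM final sodium butyrate as control, followed by a ONE-Glo read.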
ELG1 genotox: qHTS screen for small molecules that induce genotoxicity in human embryonic kidney (HEK293T) cells expressing luciferase-tagged ELG1; 330,000 compounds, 1.3% hits; Potency, µM (series often up to 46 µM), without a hit: at the top dose activity change, positive = activation, hits mostly activators; AID 504466, 2011; HEK293T ELG1-luciferase reporter, luminescence, 16 h; note: % of control where 0% means no effect; nearly all actives have a fitted effect of over 60% in size
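After overnight (16 hr) compound treatment at 37 °C, ELG1-luciferase HEK293T cells were lysed with ONE-Glo; luminescence quantified 30 min later at room temperature.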
Rab9 prom act: qHTS Assay for Rab9 Promoter Activators. 320,000 compounds, 2.8% hits. Potency, µM (top dose mostly 9.22 µM), without a hit: at the highest dose activation, negative = inhibition, usual class: activators. Huh7 Rab9 promoter-luciferase reporter, luminescence, 24 h. AID 485297, 2010; note: % of control where 0% means no effect; nearly all actives have a fitted effect of over 60% in size
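Using Huh7 cells stably transfected with Rab9 promoter–luciferase, compounds were incubated 24 h at 37 °C, 5% CO2; luciferase luminescence was read 10 min after reagent addition.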
NPC1 promoter act: qHTS Assay for NPC1 Promoter Activators; Huh7 NPC1 promoter luciferase reporter, 24 h; Potency, µM (doses to about 9.22 µM), for the others: at the highest dose activation, actives largely listed as activators; 320,000 compounds, 2.4% hits; AID 485313, 2010; note: % of control where 0% means no effect; nearly all actives have a fitted effect of over 60% in size
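Compounds in DMSO were transferred onto Huh7 NPC1-luciferase reporter cells pre-incubated 2 h; after 24 h at 37 °C, Amplite reagent was dispensed and luminescence recorded 10 min later.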
FLuc counter: qHTS profiling assay for firefly luciferase inhibitor/activator using purifed enzyme and Km concentrations of substrates (counterscreen for miR-21 project); purified FLuc, Km substrates, luminescence inhibition; 360,000 compounds, 6.9% hits; Potency, µM (series often up to 57.5 µM), for the others: at the highest dose activity change, negative = inhibition, most hits filed as inhibitors; Luciferin 4-monooxygenase (Photinus pyralis), P08659;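 note: plate controls were vehicle for no effect and reference inhibitor for full effect; nearly all actives have a fitted effect of over 55% in size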
Target sequence (P08659 whole entry, looked up): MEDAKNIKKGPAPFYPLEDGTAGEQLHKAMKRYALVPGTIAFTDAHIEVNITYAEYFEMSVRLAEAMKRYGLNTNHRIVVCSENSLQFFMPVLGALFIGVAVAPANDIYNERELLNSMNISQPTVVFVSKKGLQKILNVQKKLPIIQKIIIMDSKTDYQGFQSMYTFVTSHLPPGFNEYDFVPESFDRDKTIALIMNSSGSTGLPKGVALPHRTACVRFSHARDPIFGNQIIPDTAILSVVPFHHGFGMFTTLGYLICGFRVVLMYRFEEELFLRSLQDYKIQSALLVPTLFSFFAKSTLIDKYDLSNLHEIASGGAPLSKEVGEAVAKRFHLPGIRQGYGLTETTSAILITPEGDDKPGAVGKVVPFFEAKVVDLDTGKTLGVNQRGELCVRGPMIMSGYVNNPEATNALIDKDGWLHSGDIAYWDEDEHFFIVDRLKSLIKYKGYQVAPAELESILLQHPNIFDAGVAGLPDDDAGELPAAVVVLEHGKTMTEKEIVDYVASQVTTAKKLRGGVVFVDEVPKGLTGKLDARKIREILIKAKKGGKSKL
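Purified P. pyralis luciferase (10nM final) with 10uM D-luciferin and 10uM ATP (Km levels) in 50mM Tris acetate pH 7.5, 10mM Mg acetate, 0.01% Tween-20, 0.05% BSA; qHTS 6-point titration, ~60 µM downward; luminescence read.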
An asterisk follows results filed as active; ? = inconclusive; . = not tested or not shown; [ ] = another dose, or the depositor's remark. In the library only some 9.4% were active in any assay of this set; here they are far more common. Calls come from the whole dose curve; as a rule, active = well fitted curve in the direction sought with a large enough effect; inconclusive = small, poorly fitted or top-dose-only effect, or another doubt; inactive = no such curve, though single readings can be large; an effect the other way counts as inactive or inconclusive. Potency is the fitted concentration of half-maximal effect.

SMILES	ELG1 DNA repair	SMN2 splice enh	ELG1 genotox	Rab9 prom act	NPC1 promoter act	FLuc counter
CCOc1cc(C=C2C(=O)NC(=O)NC2=O)ccc1OCC(=O)N1CCOCC1	5.9%	-1.6%	0.7%	-1.9%	-1.7%	0.2%
CCC12CCN(C)CC1Oc1c(C)cccc12 (centres undefined)	.	.	.	.	.	-1.8%
C=C(C=O)C[C@@H]1C[C@H](O)C2OC3C[C@]4(C)OC5/C=C\CC6OC7C(CC=CCC6OC5CCCC4OC3CC2O1)OC1CC2OC3CC(=O)OC3C[C@@H](C)C[C@@]2(C)OC1C[C@@H]7C (some centres undefined)	4.11µM*	.	-11.5%	-45.1%	-46.1%	-1.6%
CCC(=NCCC(c1ccccc1)c1ccccc1)c1c(O)n(C)c(=O)n(C)c1=O	?	-25.6%	-4.7%	-5.8%	-4.0%	9.9%
COc1ccc(C[C@@H](N)c2ccc(OC)cc2)cc1	.	-9.7%[9.22 µM]	.	.	.	.
C[C@@H]1O[C@@H](O[C@H]2CC[C@]3(C=O)C4CC[C@]5(C)[C@@H](C6=CC(=O)OC6)CC[C@]5(O)[C@@H]4CC[C@]3(O)C2)[C@H](O)[C@H](O)[C@H]1O (some centres undefined)	.	-86.5%	.	.	.	.
CCCc1cc(=O)oc2c3c(cc(OCC(=O)N4CCC[C@H]4C(=O)O)c12)OC(C)(C)CC3	?	.	5.4%	-7.1%	-1.8%	4.5%
O=c1oc2ccccc2c(O)c1C(c1ccc([N+](=O)[O-])cc1)c1c(O)c2ccccc2oc1=O	5.5%	-9.8%	-10.3%	1.8%	-4.0%	19µM*
Cc1cc(=O)oc2cc(OCC(=O)N3CCN(Cc4ccc5c(c4)OCO5)CC3)ccc12	6.51µM*	.	-5.3%	0.2%	-4.3%	-1.7%
CCOc1ccccc1Oc1coc2cc(OC(=O)c3ccco3)ccc2c1=O	?	?	6.8%	-4.9%	-0.4%	15.1µM*
CNC(=O)Oc1cccc2ccccc12	1.5%	7.0%	-3.0%	-1.0%	-3.3%	-3.2%
COc1ccccc1OP(=O)(Nc1ccc(Br)cc1)Oc1ccccc1OC	?	.	-8.6%	-0.9%	-1.3%	-0.8%
Nc1ncnc2c1ncn2[C@@H]1O[C@H](COP(=O)(O)CP(=O)(O)O)[C@@H](O)[C@H]1O	.	3.7%	.	.	.	.
O=C(c1cc2ccccn2n1)N1CCC2(CC1)OCCO2	7.2%	-0.5%	3.9%	-4.3%	-3.2%	5.0%
CC1CCC/C=C/C2CC(O)CC2C(O)/C=C/C(=O)O1 (centres undefined)	0.651µM*	-20.9%	-3.5%	-48.6%	-41.2%	-2.2%
O=C(c1cc(-c2cccc(Cl)c2)on1)N1CCOCC1	?	.	23.1µM*	3.16µM*	2.82µM*	13.5µM*
CCCN1CCCC2Cc3nc(N)ncc3CC21 (centres undefined)	.	7.2%	.	.	.	.
Cn1c(O)c(C2=NN(C(=O)CCl)C(c3ccccc3)C2)c(=O)n(C)c1=O (centres undefined)	2.7%	.	-4.5%	2.1%	-6.3%	?
CNC(=O)Oc1ccc(-c2cn3cc(C)ccc3n2)cc1	?	1.78µM*	?	0.316µM*	0.355µM*	0.338µM*
CC(C)(C)n1ncc2c(=O)n(Cc3cccc(Cn4cnc5c(cnn5C(C)(C)C)c4=O)c3F)cnc21	8.2µM*	.	-5.2%	.	.	.
COc1cc(OC)cc(-c2sc3ccc(OC)cc3c2-c2ccc(OCCN3CCOCC3)cc2)c1	6.51µM*	.	-4.3%	.	.	.
CC(=O)Nc1ccccc1C(=O)OCc1ccc(C(=O)c2ccccc2)cc1	-12.6%	-23.8%	-0.4%	4.6%	-0.3%	?
ClC(Cl)(Cl)C(Cl)(Cl)Cl	.	21.4%	.	.	.	.
COc1ccc(C(C)=O)cc1CC(C(=O)c1ccc(Br)cc1)N(C)C (centres undefined)	-8.9%	-5.8%	-2.6%	2.0%	-3.1%	2.7%
CN1/C(=C\C=C\C2=[N+](C)c3ccc4ccccc4c3C2(C)C)C(C)(C)c2ccccc21	?	-70.6%	-2.9%	-53.0%	-44.5%	13.5µM*
SMILES	ELG1 DNA repair	SMN2 splice enh	ELG1 genotox	Rab9 prom act	NPC1 promoter act	FLuc counter
C=C1CC[C@H](O)C/C1=C/C=C1\CCC[C@]2(C)[C@H]1CC[C@H]2[C@@H](C)CCCC(C)C	.	-5.1%[20.6 µM]	.	.	.	.
O=C(c1ccc(N2CCN(CCO)CC2)nc1)N1CCOCC1	?	4.8%	5.0%	-1.7%	4.6%	-0.6%
C/C(=N\Nc1ccccc1)c1c(O)n(-c2ccccc2)c(=O)[nH]c1=O	?	.	4.1%	-3.9%	-2.5%	6.3%
C=CC=O	.	-1.9%	.	.	.	.
CCCCCCCCCCCCCCC[C@@H](O)[C@@H](N)COP(=O)(O)O	.	12.2%	.	.	.	.
O=C(c1cc(-c2ccccc2)on1)N1CCC2(CC1)OCCO2	?	17.8µM*	?	3.98µM*	?	15.1µM*
CCn1nc(-c2ccccc2)nc2c(=O)n(C)c(=O)nc1-2	?	7.08µM*	5.5%	-31.4%	-2.0%	?
Clc1nc(Cl)nc(Cl)n1	.	-29.2%	.	.	.	.
O=C(CCCN1CCC2(CC1)C(=O)N(Cc1cccc(F)c1)CN2c1ccccc1)c1ccc(F)cc1	.	-96.1%	.	.	.	.
CC1O[C@@H](O[C@@H]2C(O)C[C@H](O[C@@H]3C(O)C[C@@H](OC4CC[C@@]5(C)C6CC[C@]7(C)C(C8=CC(=O)OC8)CC[C@@]7(O)C6CC[C@@H]5C4)OC3C)OC2C)CC(O)[C@H]1O (some centres undefined)	.	-75.9%	.	.	.	.
CCOc1ccc2nc(NC(=O)c3cccn(Cc4ccccc4)c3=O)sc2c1	.	.	.	.	.	6.01µM*
CCC(=NCc1ccc(F)cc1)c1c(O)n(C)c(=O)n(C)c1=O	7.94µM*	-26.5%	-11.3%	-14.0%	-8.4%	-1.5%
COc1ccc(-n2c(/C=C/c3ccc(O)c(O)c3)nc3ccccc3c2=O)cc1	18.3µM*	.	-15.8%	0.2%	-6.6%	?
CCCCN1CCS(=O)(=O)N(Cc2ccccc2Br)CC(C(=O)OC)C1 (centres undefined)	?	.	1.3%	.	.	.
